Measurements reported in PubChem BioAssay (Tox21).
Values without a mark were called inactive. Inconclusive results are not listed. A call without a number means that no potency is given here. Activity calls are given as the source filed them. Unless noted, the call rests on the fitted dose curve; in most records, active means well fitted curve in the direction sought with a large enough effect in the repeat runs; inconclusive means weak or mixed curves; inactive means no such curve, though single readings can be large; an effect the other way counts as inactive or inconclusive.

Legend:
[1] = target: Progesterone receptor (Homo sapiens) (UniProt P06401); assay: qHTS assay to identify small molecule agonists of the progesterone receptor (PR) signaling pathway (AID 1346784; calls by dose curve; further: nearly all actives have a fitted effect of over 30% in size)
In short: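 Reporter assay, GripTite PR-UAS-bla HEK 293T cells: 16 hr exposure to DMSO-dissolved compounds at 37C, 5% CO2, in steroid-depleted (2% charcoal-stripped FBS) medium; beta-lactamase measured by FRET fluorescence.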

[2] = target: Progesterone receptor (Homo sapiens) (UniProt P06401); assay: qHTS assay to identify small molecule antagonists of the progesterone receptor (PR) signaling pathway (AID 1346795; active means well fitted inhibition curve with a large enough effect in the signal ratio in the repeat runs, not every such curve was filed as active; the % refers to the signal ratio)
In short: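 Stimulus R5020 at 1 nM final; cells HEK293T PR-UAS-bla; medium with 2% charcoal-stripped FBS; compound exposure 16 hr at 37C, 5% CO2; detection by FRET beta-lactamase substrate, 2 hr, room temperature.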

[3] = qHTS assay to identify small molecule agonists of the progesterone receptor (PR) signaling pathway - cell viability counter screen (AID 1346799; calls by dose curve; further: nearly all actives have a fitted effect of over 45% in size)
In short: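 Multiplexed viability read: CellTiter-Glo luminescence, 30 min RT, following LiveBLAzer FRET measurement on PR-UAS-bla HEK293T cells exposed to compounds 16 hr.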

[4] = qHTS assay to identify small molecule antagonists of the TGF-beta/Smad signaling pathway - cell viability counter screen (AID 1346824); further: nearly all actives have a fitted effect of over 50% in size
In short: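 SBE-bla HEK 293T cells, incubated overnight, then compound plus 0.25 ng/mL TGF-beta1 (stock added) for 5 hr at 37 C. Viability was read in the same wells by CellTiter-Glo luminescence after 30 min at room temperature.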

[5] = qHTS assay to identify small molecule agonists of the TGF-beta/Smad signaling pathway - cell viability counter screen (AID 1346829); further: top concentration of the series differs between compounds; nearly all actives have a fitted effect of over 45% in size
In short: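 SBE-bla HEK 293T cells plated overnight, compound exposure 5 hr at 37 C. Viability read in the same wells by CellTiter-Glo luminescence after 30 min at room temperature, following the beta-lactamase read.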

[6] = qHTS assay to identify small molecule agonists of the TGF-beta/Smad signaling pathway (AID 1346859; active means well fitted activation curve with a large enough effect in the signal ratio in the repeat runs, not every such curve was filed as active; the % refers to the signal ratio; further: series mostly up to about 77 µM)
In short: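 Screening used HEK 293T SBE-bla cells at 4,000/well. Test agents: 5 hr, 37 C. Detection: FRET substrate, 2 hr RT, then excitation 405 nm with emissions at 460 and 530 nm.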

[7] = Human pregnane X receptor (PXR) small molecule agonists, qHTS cell viability counter screen (AID 1346977); further: nearly all actives have a fitted effect of over 50% in size
In short: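 In each well, the PXR reporter HepG2 line was checked for viability: CellTiter-Fluor reagent added 23hr post-dosing, fluorescence read after 1hr incubation at 37C.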

[8] = Caspase-3/7 induction in HepG2 cells by small molecules, qHTS assay (AID 1346978); further: nearly all actives have a fitted effect of over 15% in size
In short: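 Wild-type HepG2 cells, 2,000/well, settled 5 hr at 37 C and 5% CO2, then compound-treated for 17 hr; caspase-3/7 activity read by luminescent Caspase-Glo 3/7 after 30 min at room temperature.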

[9] = Caspase-3/7 induction in CHO-K1 cells by small molecules, qHTS cell viability counter screen (AID 1346979); further: nearly all actives have a fitted effect of over 35% in size; further: potency means the concentration at half of the fitted maximal effect
In short: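 Following a 5hr settling period, CHO-K1 cells at 1,500 per well received DMSO-dissolved compounds. Cell viability was quantified 16hr later by CellTiter-Fluor fluorescence, measured after 1hr with reagent at 37C.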

[10] = Caspase-3/7 induction in CHO-K1 cells by small molecules, qHTS assay (AID 1346980); further: nearly all actives have a fitted effect of over 15% in size
In short: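 Wild-type CHO-K1 cells exposed to compounds for 17hr at 37 C, 5% CO2. Caspase-3/7 activity then measured by Caspase-Glo 3/7 luminescence after 30min at room temperature.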

[11] = Caspase-3/7 induction in HepG2 cells by small molecules, qHTS cell viability counter screen (AID 1346981); further: series mostly up to about 92 µM; nearly all actives have a fitted effect of over 30% in size
In short: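 After a 5-hr attachment period at 37 C and 5% CO2, wild-type HepG2 cells received compounds in DMSO. Sixteen hours later CellTiter-Fluor was dispensed and the fluorescent signal quantified after a further hour.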

[12] = target: Nuclear receptor subfamily 1 group I member 2 (Rattus norvegicus) (UniProt Q9R1A7); assay: Rat pregnane X receptor (rPXR) activation by small molecules, qHTS assay (AID 1346983); conditions: rPXR luciferase reporter cells, One-Glo luminescence, 24 h; max activation: stronger effect = higher value; further: nearly all actives have a fitted effect of over 20% in size; further: potency means the concentration at half of the fitted maximal effect
In short: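 Cell-based rPXR activation assay: rPXR cells, 2,000 per well, rested 5hr at 37 C, then exposed to compounds in DMSO for 24 hr at 37 C. Luciferase activity read by One-Glo luminescence after 30 min at room temperature.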

[13] = qHTS assay to identify small molecule agonists of the estrogen receptor alpha (ER-alpha) signaling pathway in the presence of an antagonist - cell viability counter screen (AID 1259386);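 further: series mostly up to about 92 µM; cells exposed to compounds for 22 h at 37 °C before the viability read; nearly all actives have a fitted effect of over 30% in size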
In short: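 Using estrogen-depleted VM7Luc4E2 cells, the 15-concentration compound series was applied together with 10.0nM ICI-182,780 and incubated 22hr at 37C/5% CO2. Cell viability was then scored by CellTiter-Fluor.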

[14] = target: Thyrotropin-releasing hormone receptor (Homo sapiens) (UniProt P34981); assay: qHTS assay to identify small molecule antagonists of the thyrotropin-releasing hormone receptor (TRHR) signaling pathway (AID 1346877; active means well fitted inhibition curve with a large enough effect in the repeat runs, not every such curve was filed as active; further: series mostly up to about 51 µM)
In short: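 Calcium signal in dye-loaded TRHR/HEK293 cells; compounds added 5 min before TRH (1 nM final); fluorescence monitored 3 min at 1 s steps.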

[15] = target: Thyrotropin-releasing hormone receptor (Homo sapiens) (UniProt P34981); assay: qHTS assay to identify small molecule agonists of the thyrotropin-releasing hormone receptor (TRHR) signaling pathway (AID 1346891; calls by dose curve; further: series mostly up to about 58 µM)
In short: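 Readout was intracellular calcium fluorescence in TRHR-Hek293 cells. Cells were incubated 18 h, dye-loaded 2 h at 37 °C, and treated with compound in agonist mode.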

[16] = target: Cytochrome P450 2D6 (Homo sapiens) (UniProt P10635); assay: Cytochrome P450 Family 2 Subfamily D Member 6 (CYP2D6) small molecule antagonists: luciferase reporter qHTS assay (AID 1671196); further: nearly all actives have a fitted effect of over 50% in size; further: potency means the concentration at half of the fitted maximal effect
In short: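 Room-temperature luminescent CYP2D6 activity assay: compound preincubated 10 min with enzyme–substrate mix, NADPH-initiated reaction 1 h, detection reagent 20 min before reading.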

[17] = target: Nuclear receptor subfamily 1 group I member 2 (Homo sapiens) (UniProt O75469); assay: Human pregnane X receptor (PXR) small molecule agonists, qHTS assay (AID 1346982); further: nearly all actives have a fitted effect of over 35% in size; further: potency means the concentration at half of the fitted maximal effect
In short: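 Tox21 qHTS; PXR-Luc HepG2; compounds pinned from DMSO; 24 hr, 37 C; ONE-Glo luciferase detection, 30 min room temperature.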

[18] = qHTS assay to identify small molecule antagonists of the progesterone receptor (PR) signaling pathway - cell viability counter screen (AID 1346798); further: nearly all actives have a fitted effect of over 50% in size; further: potency means the concentration at half of the fitted maximal effect
In short: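 In the same plates used for the beta-lactamase readout, cell viability of compound- and R5020-treated PR-UAS-bla HEK293T cells (16 hr, 37C) was assessed by CellTiter-Glo luminescence.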

[19] = target: Nuclear receptor subfamily 1 group I member 2 (Homo sapiens) (UniProt O75469); assay: CYP3A4 induction through human pregnane X receptor (PXR) by small molecules, qHTS assay (AID 1346984); further: nearly all actives have a fitted effect of over 40% in size
In short: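 Cells (DPX-2; HepG2 with PXR element plus CYP3A4-promoter luciferase) settled 5hr, then were treated 24hr at 37C. A 3hr, 3uM-final Luciferin-IPA step preceded luminescence measurement with One-Glo.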

[20] = target: Nuclear receptor subfamily 1 group I member 2 (Homo sapiens) (UniProt O75469); assay: Human pregnane X receptor (PXR) activation by small molecules, qHTS assay (AID 1346985); further: potency means the concentration at half of the fitted maximal effect; nearly all actives have a fitted effect of over 40% in size
In short: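 DPX-2 cells (HepG2 co-transfected with a PXR response element and a CYP3A4-promoter luciferase construct) were seeded at 2,000 per well, rested 5 hr at 37C, then exposed to DMSO-dissolved compounds for 24 hr. Activation was read as luciferase luminescence.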

Sequence of Nuclear receptor subfamily 1 group I member 2 (Homo sapiens) (O75469 whole entry, looked up): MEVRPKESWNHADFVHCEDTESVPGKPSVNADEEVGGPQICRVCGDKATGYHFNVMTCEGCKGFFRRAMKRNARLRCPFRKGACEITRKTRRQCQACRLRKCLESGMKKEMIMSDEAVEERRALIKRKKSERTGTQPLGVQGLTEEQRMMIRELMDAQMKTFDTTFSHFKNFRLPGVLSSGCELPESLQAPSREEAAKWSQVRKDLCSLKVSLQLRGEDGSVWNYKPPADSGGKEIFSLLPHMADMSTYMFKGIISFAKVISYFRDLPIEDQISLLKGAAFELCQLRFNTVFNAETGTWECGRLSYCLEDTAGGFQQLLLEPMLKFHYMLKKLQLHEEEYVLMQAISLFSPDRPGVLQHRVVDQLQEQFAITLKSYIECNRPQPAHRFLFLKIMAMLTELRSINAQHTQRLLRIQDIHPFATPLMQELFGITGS
Sequence of Cytochrome P450 2D6 (Homo sapiens) (P10635 whole entry, looked up): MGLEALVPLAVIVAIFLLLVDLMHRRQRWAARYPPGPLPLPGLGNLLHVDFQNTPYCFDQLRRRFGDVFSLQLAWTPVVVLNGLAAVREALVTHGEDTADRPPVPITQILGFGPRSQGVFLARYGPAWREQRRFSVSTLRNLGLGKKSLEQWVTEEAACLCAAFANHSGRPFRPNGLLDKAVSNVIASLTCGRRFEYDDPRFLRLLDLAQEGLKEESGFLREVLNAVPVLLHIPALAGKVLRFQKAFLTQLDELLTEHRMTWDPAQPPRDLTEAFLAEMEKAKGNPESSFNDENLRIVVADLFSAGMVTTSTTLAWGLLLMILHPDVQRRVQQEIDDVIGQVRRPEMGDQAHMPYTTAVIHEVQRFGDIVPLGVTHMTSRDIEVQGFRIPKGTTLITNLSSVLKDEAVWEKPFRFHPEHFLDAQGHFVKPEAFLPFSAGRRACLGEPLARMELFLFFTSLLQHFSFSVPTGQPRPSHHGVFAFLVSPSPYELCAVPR
Sequence of Thyrotropin-releasing hormone receptor (Homo sapiens) (P34981 whole entry, looked up): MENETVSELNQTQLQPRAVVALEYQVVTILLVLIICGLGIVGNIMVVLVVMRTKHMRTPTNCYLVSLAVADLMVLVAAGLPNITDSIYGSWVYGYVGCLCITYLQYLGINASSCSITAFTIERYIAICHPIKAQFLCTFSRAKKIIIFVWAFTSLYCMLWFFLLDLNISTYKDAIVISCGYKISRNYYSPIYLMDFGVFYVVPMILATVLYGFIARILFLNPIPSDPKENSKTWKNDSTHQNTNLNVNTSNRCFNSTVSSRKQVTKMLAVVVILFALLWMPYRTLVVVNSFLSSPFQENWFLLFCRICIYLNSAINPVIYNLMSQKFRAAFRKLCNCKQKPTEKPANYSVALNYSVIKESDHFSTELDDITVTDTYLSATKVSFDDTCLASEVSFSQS
Sequence of Progesterone receptor (Homo sapiens) (P06401 whole entry, looked up): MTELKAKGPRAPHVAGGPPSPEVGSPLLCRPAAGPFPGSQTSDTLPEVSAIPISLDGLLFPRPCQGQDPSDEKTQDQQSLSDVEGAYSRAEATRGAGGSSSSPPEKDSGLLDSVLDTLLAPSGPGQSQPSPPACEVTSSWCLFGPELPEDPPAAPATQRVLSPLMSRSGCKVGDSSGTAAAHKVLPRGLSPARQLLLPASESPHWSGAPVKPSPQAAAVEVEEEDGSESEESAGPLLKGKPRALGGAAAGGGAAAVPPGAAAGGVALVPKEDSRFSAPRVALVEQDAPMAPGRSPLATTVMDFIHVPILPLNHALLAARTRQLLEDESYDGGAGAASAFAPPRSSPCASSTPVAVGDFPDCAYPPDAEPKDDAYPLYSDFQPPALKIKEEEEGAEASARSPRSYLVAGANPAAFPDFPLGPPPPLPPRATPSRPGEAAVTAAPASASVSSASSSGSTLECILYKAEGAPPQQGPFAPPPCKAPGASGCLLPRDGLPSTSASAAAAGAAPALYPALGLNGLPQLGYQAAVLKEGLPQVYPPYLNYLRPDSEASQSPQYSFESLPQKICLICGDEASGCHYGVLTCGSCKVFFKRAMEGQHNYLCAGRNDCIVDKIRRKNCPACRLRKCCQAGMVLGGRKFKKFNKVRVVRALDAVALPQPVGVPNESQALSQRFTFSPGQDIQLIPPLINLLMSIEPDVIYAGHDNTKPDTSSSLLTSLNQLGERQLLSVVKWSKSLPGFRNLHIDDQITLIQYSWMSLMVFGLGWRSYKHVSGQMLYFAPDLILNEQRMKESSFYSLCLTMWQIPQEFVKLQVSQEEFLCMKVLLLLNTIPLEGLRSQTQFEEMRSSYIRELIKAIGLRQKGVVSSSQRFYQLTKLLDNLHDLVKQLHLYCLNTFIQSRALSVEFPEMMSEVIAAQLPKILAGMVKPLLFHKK
Sequence of Nuclear receptor subfamily 1 group I member 2 (Rattus norvegicus) (Q9R1A7 whole entry, looked up): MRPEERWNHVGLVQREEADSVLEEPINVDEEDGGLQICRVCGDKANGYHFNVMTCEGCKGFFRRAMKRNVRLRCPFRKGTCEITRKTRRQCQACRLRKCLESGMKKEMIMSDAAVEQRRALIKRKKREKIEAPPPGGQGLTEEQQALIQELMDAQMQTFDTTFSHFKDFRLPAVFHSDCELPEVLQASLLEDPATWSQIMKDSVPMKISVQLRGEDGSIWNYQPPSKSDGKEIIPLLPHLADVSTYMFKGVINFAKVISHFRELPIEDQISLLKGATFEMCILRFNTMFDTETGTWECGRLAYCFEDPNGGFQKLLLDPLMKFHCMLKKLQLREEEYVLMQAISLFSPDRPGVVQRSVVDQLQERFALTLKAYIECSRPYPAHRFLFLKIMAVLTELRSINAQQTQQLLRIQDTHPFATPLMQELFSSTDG

CCOc1nc2cccc(C(=O)O)c2n1Cc1ccc(-c2ccccc2-c2nn[nH]n2)cc1
outcome [1]: inactive | Potency [2]: inactive | Potency [3]: inactive | Potency [4]: inactive | Potency [5]: inactive | outcome [6]: inactive | Potency [7]: inactive | outcome [8]: inactive | Potency [9]: inactive | Potency [10]: inactive | Potency [11]: inactive | max activation [12]: -0.587%

Nc1nc(CC(=O)O)cs1
Potency [13]: inactive | Potency [4]: inactive | Potency [5]: inactive | outcome [6]: inactive | outcome [14]: inactive | Potency [15]: inactive | Potency [7]: inactive | outcome [8]: inactive | Potency [9]: inactive | Potency [10]: inactive | Potency [11]: inactive | Potency [16]: 28.3 µM (active)

Cc1cc(O)ccc1N
outcome [1]: inactive | Potency [3]: inactive | Potency [4]: inactive | Potency [5]: inactive | outcome [6]: inactive | outcome [14]: inactive | Potency [15]: inactive | outcome [8]: inactive | Potency [17]: 61.4 µM (active) | Potency [16]: 20.1 µM (active)

Nc1ccc(C(=O)Nc2ccccc2N)cc1
Potency [13]: inactive | Potency [18]: 13.3 µM (active) | Potency [4]: inactive | Potency [5]: inactive | outcome [6]: inactive | Potency [10]: inactive | Potency [11]: inactive | Potency [17]: 8.41 µM (active) | Potency [12]: 3.55 µM (active) | Potency [19]: inactive | Potency [20]: 11.2 µM (active) | Potency [16]: inactive

CC[C@]12CCCN3CCc4c(n(c5ccccc45)C(=O)C1)[C@@H]32
Potency [13]: inactive | Potency [18]: inactive | Potency [3]: inactive | Potency [4]: inactive | Potency [5]: inactive | outcome [6]: inactive | Potency [7]: inactive | outcome [8]: inactive | Potency [9]: 26.6 µM (active) | Potency [10]: inactive | Potency [12]: 8.91 µM (active) | Potency [16]: 0.155 µM (active)

Oc1ccc(Sc2ccc(O)cc2)cc1
Potency [13]: inactive | Potency [4]: inactive | Potency [5]: inactive | outcome [6]: inactive | outcome [14]: inactive | Potency [15]: inactive | Potency [7]: inactive | outcome [8]: inactive | Potency [10]: inactive | Potency [11]: inactive | Potency [17]: 51 µM (active) | Potency [16]: 33.3 µM (active)

O=C(/C=C/c1ccc(O)c(O)c1)O[C@@H]1C[C@](O)(C(=O)O)C[C@@H](O)[C@H]1O
outcome [1]: inactive | Potency [2]: inactive | Potency [18]: inactive | Potency [3]: inactive | Potency [4]: inactive | Potency [5]: inactive | outcome [6]: inactive | outcome [14]: inactive | Potency [15]: inactive | outcome [8]: inactive | Potency [10]: inactive | Potency [11]: inactive | Potency [17]: inactive | Potency [16]: inactive

Oc1ccc2c(c1)OCO2
outcome [1]: inactive | Potency [3]: inactive | Potency [4]: inactive | Potency [5]: inactive | outcome [6]: inactive | Potency [7]: inactive | outcome [8]: inactive | Potency [9]: inactive | Potency [10]: inactive | Potency [11]: inactive | Potency [17]: inactive | Potency [16]: 39.6 µM (active)

Cc1ccc(C)o1
outcome [1]: inactive | Potency [2]: inactive | Potency [18]: inactive | Potency [3]: inactive | Potency [4]: inactive | Potency [5]: inactive | outcome [6]: inactive | outcome [14]: inactive | Potency [15]: inactive | Potency [7]: inactive | Potency [9]: inactive | Potency [10]: inactive | Potency [11]: inactive | Potency [17]: inactive | Potency [16]: inactive
